Several values for one entry are separate records, joined by “and”; a condition that tells them apart may be missing. Equal entries are not always repeated. Results filed as inconclusive are left out. More than one record can exist for a structure, and the calls need not agree. Activity calls are given as the source filed them. How the source made its calls, unless noted: active means hit-call score of the fitted dose curve at least 0.9, where 1 is the maximum; inconclusive means response in the unintended direction; inactive means score below 0.9.
Legend:
[1] = biological target: zebrafish Estrogen Receptor (ER1), esr1 (gene 259252) (UniProt P57717); assay: ATG_zfER1_XSP2: Attagene TRANS-FACTORIAL Multi-Species (XSP2) HepG2 Assay for zebrafish Estrogen Receptor (ER1) (AID 2283816)
zebrafish Estrogen Receptor (ER1), esr1 (gene 259252), sequence (P57717 whole entry, looked up, the tested form may be a part): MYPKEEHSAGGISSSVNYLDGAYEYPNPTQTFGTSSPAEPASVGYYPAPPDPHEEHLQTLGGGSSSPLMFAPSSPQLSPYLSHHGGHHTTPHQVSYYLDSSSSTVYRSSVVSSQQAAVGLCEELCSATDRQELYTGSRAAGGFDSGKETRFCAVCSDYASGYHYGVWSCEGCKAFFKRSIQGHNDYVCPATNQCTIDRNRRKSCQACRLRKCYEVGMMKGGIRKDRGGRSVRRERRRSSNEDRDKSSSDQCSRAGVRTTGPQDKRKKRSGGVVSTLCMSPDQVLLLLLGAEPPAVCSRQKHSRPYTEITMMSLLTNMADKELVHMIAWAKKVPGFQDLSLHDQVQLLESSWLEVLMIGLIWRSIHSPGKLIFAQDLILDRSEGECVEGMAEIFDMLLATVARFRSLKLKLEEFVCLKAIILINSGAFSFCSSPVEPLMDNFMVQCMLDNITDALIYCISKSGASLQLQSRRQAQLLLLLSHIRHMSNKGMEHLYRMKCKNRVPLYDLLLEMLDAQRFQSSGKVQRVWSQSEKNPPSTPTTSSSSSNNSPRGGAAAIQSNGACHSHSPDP
Outline: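 After 24 h compound exposure, RNA from transfected HepG2 cells was reverse-transcribed and reporter transcripts resolved by capillary electrophoresis. The TRANS format reads exogenous zebrafish ER1-Gal4 chimera activity on GAL4-UAS elements; gain of signal against DMSO.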

[2] = biological target: chicken Estrogen Receptor (ERa), ESR1 (gene 396099) (UniProt P06212); assay: ATG_chERa_XSP2: Attagene TRANS-FACTORIAL Multi-Species (XSP2) HepG2 Assay for chicken Estrogen Receptor (ERa) (AID 2283817);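 further: actives raise reporter signal above DMSO so AC50 reflects ER activation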
chicken Estrogen Receptor (ERa), ESR1 (gene 396099), sequence (P06212 whole entry, looked up, the tested form may be a part): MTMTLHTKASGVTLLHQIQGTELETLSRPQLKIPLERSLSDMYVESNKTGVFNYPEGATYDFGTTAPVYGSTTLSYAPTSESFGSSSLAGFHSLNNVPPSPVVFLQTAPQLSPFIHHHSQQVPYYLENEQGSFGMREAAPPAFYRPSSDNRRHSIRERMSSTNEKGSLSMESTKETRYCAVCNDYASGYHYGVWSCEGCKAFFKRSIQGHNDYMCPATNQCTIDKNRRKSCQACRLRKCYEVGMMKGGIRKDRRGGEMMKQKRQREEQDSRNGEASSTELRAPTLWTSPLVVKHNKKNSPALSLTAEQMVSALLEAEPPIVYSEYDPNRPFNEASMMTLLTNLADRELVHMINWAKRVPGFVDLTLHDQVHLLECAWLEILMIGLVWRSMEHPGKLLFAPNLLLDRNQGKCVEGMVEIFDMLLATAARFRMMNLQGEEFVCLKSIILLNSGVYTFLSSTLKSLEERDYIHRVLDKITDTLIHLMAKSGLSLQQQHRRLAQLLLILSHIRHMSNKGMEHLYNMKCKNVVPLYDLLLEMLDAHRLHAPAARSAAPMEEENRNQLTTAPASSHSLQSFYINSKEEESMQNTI
Outline: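 Reporter mRNA induction read by RT-PCR, fluorescent labelling and capillary electrophoresis after 24 h exposure; positive-direction fit against DMSO baseline. HepG2 cells transfected with multiplexed GAL4-UAS units including chicken ERa chimera; medium contained 3 nM 6-alpha-fluorotestosterone plus 1.5 nM norgestrel.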

[3] = test system: chicken Androgen Receptor (AR), gene 422165; assay: ATG_chAR_XSP2: Attagene TRANS-FACTORIAL Multi-Species (XSP2) HepG2 Assay for chicken Androgen Receptor (AR) (AID 2283819);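 further: hits raise reporter mRNA above DMSO so potency is for activation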
Outline: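 Readout is reporter mRNA induction via RT-PCR/capillary electrophoresis after 24 h chemical exposure, positive direction relative to DMSO. Transiently transfected HepG2 express chimeric chicken AR–GAL4; AR stimulated by 3 nM 6-alpha-fluorotestosterone and 1.5 nM norgestrel.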

[4] = test system: frog Estrogen Receptor (ER), gene 398734; assay: ATG_frER1_XSP2: Attagene TRANS-FACTORIAL Multi-Species (XSP2) HepG2 Assay for frog Estrogen Receptor (ER) (AID 2283821);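 further: hits raise reporter mRNA above DMSO baseline so potency means agonist or activator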
Outline: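 HepG2 cells transiently transfected with multiplexed GAL4-UAS reporter units expressing chimeric NR-Gal4 proteins (TRANS format) were dosed for 24 h. Reporter mRNA was quantified by RT-PCR, FAM primer extension, HpaI digestion and capillary electrophoresis; gain of signal relative to DMSO.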

[5] = ATG_M_19_XSP2: Attagene TRANS-FACTORIAL Multi-Species (XSP2) HepG2 Assay for M32 Transcription Factor (Internal Marker) (AID 2283822)
Outline: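 Internal background marker in a multi-species nuclear receptor TRANS panel: transfected HepG2 cells exposed 24 h, with 3 nM 6-alpha-fluorotestosterone and 1.5 nM norgestrel present. Readout is RT-PCR of reporter transcripts resolved by capillary electrophoresis, gain-of-signal versus DMSO.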

[6] = biological target: Estrogen receptor (Homo sapiens) (UniProt P03372); assay: ATG_hERa_XSP2: Attagene TRANS-FACTORIAL Multi-Species (XSP2) HepG2 Assay for human Estrogen Receptor (ERa) (AID 2283827)
Estrogen receptor (Homo sapiens), sequence (P03372 whole entry, looked up, the tested form may be a part): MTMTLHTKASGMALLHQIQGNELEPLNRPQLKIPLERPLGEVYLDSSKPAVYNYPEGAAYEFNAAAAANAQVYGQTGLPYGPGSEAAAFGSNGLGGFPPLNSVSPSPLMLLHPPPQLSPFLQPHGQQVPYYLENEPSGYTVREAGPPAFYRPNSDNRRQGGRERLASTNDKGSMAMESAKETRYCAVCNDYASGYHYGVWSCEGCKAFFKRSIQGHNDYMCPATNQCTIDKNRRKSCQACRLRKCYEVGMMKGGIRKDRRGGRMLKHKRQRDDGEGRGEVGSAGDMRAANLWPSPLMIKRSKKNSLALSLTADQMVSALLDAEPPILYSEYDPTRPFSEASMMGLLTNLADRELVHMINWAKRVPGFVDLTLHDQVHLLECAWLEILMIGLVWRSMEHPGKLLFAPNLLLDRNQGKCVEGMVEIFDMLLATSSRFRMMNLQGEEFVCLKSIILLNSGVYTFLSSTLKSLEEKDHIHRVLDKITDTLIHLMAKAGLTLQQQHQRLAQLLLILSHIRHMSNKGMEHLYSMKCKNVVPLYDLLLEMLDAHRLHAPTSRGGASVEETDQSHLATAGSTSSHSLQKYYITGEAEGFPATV
Outline: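 Trans-activation of exogenous human ERa-Gal4 chimera read in HepG2 as reporter transcript after 24 h exposure; medium included 3 nM 6-alpha-fluorotestosterone and 1.5 nM norgestrel. Quantified by RT-PCR with capillary electrophoresis, positive-direction fitting against DMSO.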

[7] = test system: frog Estrogen Receptor (ER2), gene 100174814; assay: ATG_frER2_XSP2: Attagene TRANS-FACTORIAL Multi-Species (XSP2) HepG2 Assay for frog Estrogen Receptor (ER2) (AID 2283828)
Outline: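 Read-out: reporter transcript levels by RT-PCR with 6-FAM primer extension, HpaI digestion and capillary electrophoresis, scored as induction over DMSO control. Transfected HepG2 carrying Xenopus ER2–GAL4 chimera; compounds incubated 24 h.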

[8] = biological target: Peroxisome proliferator-activated receptor gamma (Homo sapiens) (UniProt P37231); assay: ATG_hPPARg_XSP2: Attagene TRANS-FACTORIAL Multi-Species (XSP2) HepG2 Assay for human Peroxisome Proliferator-activated Receptor gamma (PPARg) (AID 2283829);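 further: actives raise reporter mRNA above DMSO so AC50 reflects PPARg activation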
Peroxisome proliferator-activated receptor gamma (Homo sapiens), sequence (P37231 whole entry, looked up, the tested form may be a part): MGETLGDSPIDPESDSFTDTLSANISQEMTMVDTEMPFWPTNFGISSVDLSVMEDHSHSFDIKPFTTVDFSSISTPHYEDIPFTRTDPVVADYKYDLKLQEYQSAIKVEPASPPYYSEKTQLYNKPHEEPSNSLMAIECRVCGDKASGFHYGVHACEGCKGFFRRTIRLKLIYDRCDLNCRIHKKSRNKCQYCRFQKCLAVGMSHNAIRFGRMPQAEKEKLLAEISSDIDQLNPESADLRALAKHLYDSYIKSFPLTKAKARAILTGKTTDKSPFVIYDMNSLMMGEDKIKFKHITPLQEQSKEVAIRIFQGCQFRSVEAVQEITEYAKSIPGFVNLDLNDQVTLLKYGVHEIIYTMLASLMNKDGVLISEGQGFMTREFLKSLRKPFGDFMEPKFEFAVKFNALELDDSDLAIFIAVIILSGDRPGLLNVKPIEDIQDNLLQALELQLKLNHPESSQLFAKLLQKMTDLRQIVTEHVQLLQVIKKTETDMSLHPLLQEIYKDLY
Outline: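 After transfecting HepG2 with GAL4-UAS reporter constructs, cells are dosed for 24 h; total RNA is reverse-transcribed, PCR-amplified, FAM-labeled, HpaI-digested and resolved by capillary electrophoresis. Activity is measured as mRNA induction relative to DMSO.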

[9] = biological target: mouse Peroxisome Proliferator-activated Receptor gamma (PPARg), Pparg (gene 19016) (UniProt P37238); assay: ATG_mPPARg_XSP2: Attagene TRANS-FACTORIAL Multi-Species (XSP2) HepG2 Assay for mouse Peroxisome Proliferator-activated Receptor gamma (PPARg) (AID 2283830);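 further: hits are gains in reporter mRNA above DMSO so AC50 marks activation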
mouse Peroxisome Proliferator-activated Receptor gamma (PPARg), Pparg (gene 19016), sequence (P37238 whole entry, looked up, the tested form may be a part): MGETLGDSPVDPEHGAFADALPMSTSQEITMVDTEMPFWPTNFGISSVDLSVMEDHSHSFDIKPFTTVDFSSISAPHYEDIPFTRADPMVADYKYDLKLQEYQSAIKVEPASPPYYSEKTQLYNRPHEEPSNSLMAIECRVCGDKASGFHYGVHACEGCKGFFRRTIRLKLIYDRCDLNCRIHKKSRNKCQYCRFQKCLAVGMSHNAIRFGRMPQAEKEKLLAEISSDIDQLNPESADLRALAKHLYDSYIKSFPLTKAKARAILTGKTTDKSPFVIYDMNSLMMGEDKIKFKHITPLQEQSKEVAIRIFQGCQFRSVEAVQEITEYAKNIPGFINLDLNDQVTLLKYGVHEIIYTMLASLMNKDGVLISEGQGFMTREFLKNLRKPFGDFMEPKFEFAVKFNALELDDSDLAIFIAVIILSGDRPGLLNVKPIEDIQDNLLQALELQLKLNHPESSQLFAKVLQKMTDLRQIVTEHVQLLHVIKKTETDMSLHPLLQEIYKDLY
Outline: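 Multiplexed TRANS reporter readout: after 24 h chemical exposure of transfected HepG2 cells (with 3 nM 6-alpha-fluorotestosterone, 1.5 nM norgestrel present), RNA reverse-transcribed, amplified, 6-FAM-labelled and resolved by capillary electrophoresis; mouse PPARg-Gal4 induction scored against DMSO.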

[10] = biological target: Nuclear receptor subfamily 1 group I member 2 (Mus musculus) (UniProt O54915); assay: ATG_mPXR_XSP2: Attagene TRANS-FACTORIAL Multi-Species (XSP1) HepG2 Assay for mouse Pregnane X Receptor (PXR) (AID 2283831)
Nuclear receptor subfamily 1 group I member 2 (Mus musculus), sequence (O54915 whole entry, looked up, the tested form may be a part): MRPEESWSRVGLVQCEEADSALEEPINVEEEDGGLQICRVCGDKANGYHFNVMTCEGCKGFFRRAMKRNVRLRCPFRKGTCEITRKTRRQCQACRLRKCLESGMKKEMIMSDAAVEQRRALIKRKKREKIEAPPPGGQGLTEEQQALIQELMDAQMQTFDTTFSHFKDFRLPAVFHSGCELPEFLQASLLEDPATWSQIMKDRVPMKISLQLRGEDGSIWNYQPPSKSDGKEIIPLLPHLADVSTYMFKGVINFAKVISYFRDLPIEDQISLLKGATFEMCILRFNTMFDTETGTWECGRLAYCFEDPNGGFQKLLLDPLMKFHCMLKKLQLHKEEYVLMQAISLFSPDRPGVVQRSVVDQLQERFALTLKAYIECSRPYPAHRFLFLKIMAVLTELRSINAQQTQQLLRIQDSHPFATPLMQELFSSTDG
Outline: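 Reporter transcripts were quantified by RT-PCR, FAM primer extension, HpaI digestion and capillary electrophoresis after 24 h of chemical exposure in transiently transfected HepG2 cells carrying chimeric receptor-GAL4 constructs; DMSO served as baseline.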

[11] = biological target: zebrafish Thyroid Hormone Receptor alpha (TRa), thraa (gene 30670) (UniProt Q98867); assay: ATG_zfTRa_XSP2: Attagene TRANS-FACTORIAL Multi-Species (XSP1) HepG2 Assay for zebrafish Thyroid Hormone Receptor alpha (TRa) (AID 2283832);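 further: actives raise zebrafish TRa-Gal4 reporter transcript above DMSO baseline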
zebrafish Thyroid Hormone Receptor alpha (TRa), thraa (gene 30670), sequence (Q98867 whole entry, looked up, the tested form may be a part): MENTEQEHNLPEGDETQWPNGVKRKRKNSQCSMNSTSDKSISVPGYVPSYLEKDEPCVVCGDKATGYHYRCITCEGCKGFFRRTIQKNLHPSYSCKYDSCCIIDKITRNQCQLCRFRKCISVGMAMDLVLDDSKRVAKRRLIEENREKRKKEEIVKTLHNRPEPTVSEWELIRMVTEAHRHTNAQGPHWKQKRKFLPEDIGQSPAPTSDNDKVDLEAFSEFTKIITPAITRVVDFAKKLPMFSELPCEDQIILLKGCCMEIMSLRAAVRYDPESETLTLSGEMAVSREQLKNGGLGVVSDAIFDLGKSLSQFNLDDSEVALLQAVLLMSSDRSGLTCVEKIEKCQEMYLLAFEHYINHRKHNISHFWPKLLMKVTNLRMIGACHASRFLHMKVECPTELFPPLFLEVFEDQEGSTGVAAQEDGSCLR
Outline: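 Readout is reporter mRNA induction, quantified by RT-PCR and capillary electrophoresis with fluorescent labelling, after 24 h compound exposure of transiently transfected HepG2 cells carrying NR-Gal4 chimera reporters. Activity fitted upward relative to DMSO.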

[12] = test system: zebrafish Peroxisome Proliferator-activated Receptor gamma (PPARg), gene 557037; assay: ATG_zfPPARg_XSP2: Attagene TRANS-FACTORIAL Multi-Species (XSP2) HepG2 Assay for zebrafish Peroxisome Proliferator-activated Receptor gamma (PPARg) (AID 2283833);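 further: actives increase reporter signal over DMSO so AC50 reflects activation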
Outline: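 Multi-species TRANS format in HepG2, 24 h dosing; medium also contained 3 nM 6-alpha-fluorotestosterone and 1.5 nM norgestrel to stimulate androgen receptor. Zebrafish PPARg-GAL4 induced reporter mRNA was measured by RT-PCR/capillary electrophoresis.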

[13] = test system: turtle Thyroid Hormone Receptor, alpha (TRa), gene 101949057; assay: ATG_trTRa_XSP2: Attagene TRANS-FACTORIAL Multi-Species (XSP1) HepG2 Assay for turtle Thyroid Hormone Receptor, alpha (TRa) (AID 2283834);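 further: hits raise reporter mRNA over the DMSO baseline so AC50 marks activators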
Outline: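 Transfection of HepG2 with multiple reporter transcription units, then chemical dosing for 24 h. Total RNA was reverse-transcribed, reporter sequences PCR-amplified and FAM-labelled, then sized by capillary electrophoresis. DMSO served as baseline.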

[14] = biological target: zebrafish Thyroid Hormone Receptor beta (TRb), thrb (gene 30607) (UniProt Q9PVE4); assay: ATG_zfTRb_XSP2: Attagene TRANS-FACTORIAL Multi-Species (XSP1) HepG2 Assay for zebrafish Thyroid Hormone Receptor beta (TRb) (AID 2283836)
zebrafish Thyroid Hormone Receptor beta (TRb), thrb (gene 30607), sequence (Q9PVE4 whole entry, looked up): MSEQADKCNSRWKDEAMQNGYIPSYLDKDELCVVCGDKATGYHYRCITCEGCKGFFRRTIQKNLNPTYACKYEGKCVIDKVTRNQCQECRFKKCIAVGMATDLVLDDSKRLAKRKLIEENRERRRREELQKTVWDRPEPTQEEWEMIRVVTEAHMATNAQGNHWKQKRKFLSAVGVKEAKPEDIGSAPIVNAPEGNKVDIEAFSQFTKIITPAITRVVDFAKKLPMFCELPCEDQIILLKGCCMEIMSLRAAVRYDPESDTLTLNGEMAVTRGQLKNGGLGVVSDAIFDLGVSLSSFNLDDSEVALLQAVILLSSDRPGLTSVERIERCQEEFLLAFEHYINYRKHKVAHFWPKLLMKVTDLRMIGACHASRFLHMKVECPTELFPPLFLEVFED
Outline: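 Reporter transcripts were measured by RT-PCR with fluorescent primer extension and capillary electrophoresis, 24 h after chemical dosing of transiently transfected HepG2 cells. Activity was scored as upward signal versus DMSO baseline.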

[15] = ATG_XTT_Cytotoxicity_XSP2: Cytotoxicity Assessment in the Attagene TRANS-FACTORIAL Multi-Species (XSP2) HepG2 Assay (AID 2283837)
Outline: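 XTT-based cell number read-out in human HepG2 liver cells carrying transfected reporter units, measured 24 h after chemical dosing. Activity is signal loss versus DMSO baseline.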

[16] = test system: zebrafish Estrogen Receptor (ER2a), gene 317734; assay: ATG_zfER2a_XSP2: Attagene TRANS-FACTORIAL Multi-Species (XSP2) HepG2 Assay for zebrafish Estrogen Receptor (ER2a) (AID 2283818);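 further: hits raise reporter mRNA so AC50 reflects activation of zebrafish ER2a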
Outline: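 Multiplexed trans-reporter readout: RT-PCR then capillary electrophoresis of reporter transcripts after 24 h compound treatment. Human HepG2 carries transfected zebrafish ER2a-Gal4 chimera; 3 nM 6-alpha-fluorotestosterone plus 1.5 nM norgestrel present. Induction scored against DMSO.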

[17] = ATG_M_61_XSP2: Attagene TRANS-FACTORIAL Multi-Species (XSP2) HepG2 Assay for M61 Transcription Factor (Internal Marker) (AID 2283835; active means hit-call score of the fitted dose curve at least 0.9, where 1 is the maximum; inactive means score below 0.9;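 further: active means a rise in signal above the DMSO baseline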)
Outline: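 Internal background marker, read as RT-PCR/capillary-electrophoresis reporter mRNA 24 h post-dose in transiently transfected HepG2 cells. Androgen receptor stimulated with 3 nM 6-alpha-fluorotestosterone plus 1.5 nM norgestrel; gain of signal versus DMSO analysed.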

[18] = test system: frog Androgen Receptor (AR), gene 399456; assay: ATG_frAR_XSP2: Attagene TRANS-FACTORIAL Multi-Species (XSP2) HepG2 Assay for frog Androgen Receptor (AR) (AID 2283824);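 further: reporter mRNA from GAL4-UAS units driven by Xenopus AR-Gal4 chimera; actives raise reporter signal above DMSO so AC50 reflects agonist-like induction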
Outline: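 Reporter transcript induction, read by RT-PCR with fluorescent capillary electrophoresis, in human liver HepG2 cells carrying an exogenous Xenopus AR-Gal4 fusion and GAL4-driven reporters; chemical exposure 24 hours, activity scored upward against DMSO controls.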

[19] = test system: zebrafish Androgen Receptor (AR), gene 100005148; assay: ATG_zfAR_XSP2: Attagene TRANS-FACTORIAL Multi-Species (XSP2) HepG2 Assay for zebrafish Androgen Receptor (AR) (AID 2283825);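 further: hits raise reporter mRNA above DMSO so AC50 reflects agonist-type gain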
Outline: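 After 24 h compound exposure in medium with 3 nM 6-alpha-fluorotestosterone plus 1.5 nM norgestrel, HepG2 cells carrying zebrafish AR–GAL4 reporter constructs were assessed for reporter mRNA gain by RT-PCR and capillary electrophoresis.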

Measured: AC50

CCN(Cc1c(F)cccc1Cl)c1c([N+](=O)[O-])cc(C(F)(F)F)cc1[N+](=O)[O-]
active: [1] 6.69 µM | [2] 2.59 µM and 795 nM | [6] 1.49 µM and 1.53 µM | [7] 10.1 µM and 2.8 µM | [10] 284 nM and 656 nM
inactive: [1] | [3] | [4] | [5] | [8] | [9] | [11] | [12] | [13] | [14] | [15]

CN(C)C(=O)Nc1ccc(Cl)c(Cl)c1
inactive: [1] | [16] | [4] | [7] | [8] | [9] | [10] | [11] | [12] | [13] | [17] | [14] | [15]
active: [2] 32.9 µM and 10.6 µM | [16] 24.9 µM | [4] 19.6 µM | [6] 47.1 µM and 48.1 µM | [7] 33.8 µM | [9] 100 µM | [10] 6.9 µM

C#C[C@]1(O)CC[C@H]2[C@@H]3CCC4=CC(=O)CC[C@@H]4[C@H]3CC[C@@]21CC
active: [16] 0.318 µM | [4] 0.275 µM | [18] 0.208 µM | [6] 114 nM and 35.2 nM
inactive: [1] | [2] | [16] | [4] | [19] | [7] | [8] | [10] | [11] | [12] | [13] | [17] | [14]

CC(=O)S[C@@H]1CC2=CC(=O)CC[C@]2(C)[C@H]2CC[C@@]3(C)[C@@H](CC[C@@]34CCC(=O)O4)[C@H]12
active: [10] 0.483 µM
not listed: [3] | [9] | [12] | [15] | [18] | [19]
inactive: all other assays above

CCCCC(CC)COC(=O)c1ccccc1C(=O)O (stereo not drawn)
active: [2] 27.2 µM | [4] 4.22 µM | [7] 33.2 µM | [9] 18.2 µM | [10] 3.81 µM | [12] 59.8 µM
inactive: [16] | [3] | [19] | [17]

CSC(=O)c1cccc2nnsc12
inactive: [1] | [2] | [16] | [3] | [4] | [19] | [6] | [7] | [8] | [9] | [10] | [13] | [17] | [14]
active: [8] 51.7 µM | [9] 20.5 µM

C=CCOC(Cn1ccnc1)c1ccc(Cl)cc1Cl (stereo not drawn)
inactive: [1] | [2] | [16] | [4] | [7] | [12] | [17] | [14]
active: [8] 82.2 µM | [9] 100 µM | [10] 1.34 µM

Source: PubChem BioAssay (EPA / NIEHS)
